# Mcl1-Bid inh – Mcl-1/Bid binding inhibitors, primary screen, biochemical, TR-FRET, 1536-well; 220,000 compounds, 0.97% hits; inhibition, % at 21.7 µM; TR-FRET Mcl-1/Bid-Dy647 peptide binding;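 active means compounds that cut the binding signal by more than half at the single screening dose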;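 further: His-tagged Mcl-1 with europium anti-His antibody binding Bid BH3 peptide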
# Target sequence (Q07820 whole entry, looked up): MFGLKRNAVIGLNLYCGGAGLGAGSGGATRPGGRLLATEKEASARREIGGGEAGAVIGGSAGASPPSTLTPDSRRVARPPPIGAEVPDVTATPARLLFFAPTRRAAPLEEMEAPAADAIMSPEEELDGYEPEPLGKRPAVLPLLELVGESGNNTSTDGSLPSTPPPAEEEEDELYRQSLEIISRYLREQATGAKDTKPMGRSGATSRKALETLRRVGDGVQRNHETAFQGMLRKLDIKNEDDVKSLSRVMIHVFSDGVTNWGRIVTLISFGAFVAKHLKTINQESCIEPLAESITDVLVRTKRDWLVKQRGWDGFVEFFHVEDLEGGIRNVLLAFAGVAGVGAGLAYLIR
# Mcl-1 Bim block – inhibitors of Bim peptide binding to Mcl-1, primary screen, biochemical, bead-based flow cytometry, multiplex. AID 1009, 2008. Induced myeloid leukemia cell differentiation protein Mcl-1 (Homo sapiens), Q07820. inhibition, % at 10 µM. 190,000 compounds, 0.1% hits. Bim peptide-Mcl-1 binding; in the data active means inhibition above about 40%
# MCL1-BIM inh – inhibitors of MCL1 binding to BIM-BH3, primary screen, biochemical, fluorescence polarization. GST-MCL1 / FITC-Bim-BH3 fluorescence polarization. inhibition, % at 10.9 µM. 320,000 compounds, 0.68% hits. AID 2057, 2009;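 active means inhibition above the mean inhibition of all tested compounds plus 3 SD, set per campaign, cut at about 40% in these data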;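 further: higher means more loss of mP so more displacement of Bim peptide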
# Mcl1 Noxa PPI – Mcl-1/Noxa binding inhibitors, primary screen, biochemical, TR-FRET, 1536-well; Induced myeloid leukemia cell differentiation protein Mcl-1 (Homo sapiens), Q07820; TR-FRET Mcl-1/Noxa peptide binding, 2 h; inhibition, % at 21.7 µM; 220,000 compounds, 1.5% hits;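 active means compounds that cut the protein-peptide binding signal by more than 50% relative to plate controls in a single-dose test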;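 further: His-tagged Mcl-1 with rhodamine Noxa BH3 peptide and terbium anti-His antibody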
# 14-3-3 Bad inh – inhibitors of 14-3-3 zeta/Bad binding, primary screen, biochemical, TR-FRET, bovine 14-3-3 zeta; 14-3-3 protein zeta/delta (Bos taurus), P63103; TR-FRET 14-3-3zeta/Dy647-pBad peptide displacement, 1 h; inhibition, % at 21.7 µM; 220,000 compounds, 0.71% hits; AID 781, 2007;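 active means inhibition above about 70%, limit read from the data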
# Target sequence (P63103 whole entry, looked up): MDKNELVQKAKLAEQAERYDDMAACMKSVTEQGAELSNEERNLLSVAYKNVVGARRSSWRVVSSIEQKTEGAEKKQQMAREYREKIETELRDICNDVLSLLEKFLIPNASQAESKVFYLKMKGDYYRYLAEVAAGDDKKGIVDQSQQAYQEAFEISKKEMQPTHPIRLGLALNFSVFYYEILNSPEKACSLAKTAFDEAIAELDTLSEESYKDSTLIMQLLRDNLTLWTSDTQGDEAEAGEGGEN
# eIF4E 4G PPI – eIF4E–eIF4G protein interaction inhibitors, primary screen, biochemical, uHTS, TR-FRET, eIF4GI fragment | Eukaryotic translation initiation factor 4E (Mus musculus) + Eukaryotic translation … | TR-FRET eIF4E-eIF4GI(517-606) binding, 2 h | inhibition, % at 21.7 µM | 220,000 compounds, 0.37% hits | AID 782, 2007;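 active means inhibition above about 30%, limit read from the data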
# Hits are given with their value; - = inactive; . = no result shown. Compounds with a hit are over-represented: about 2.6% of the library has one in this group of screens.
SMILES,Mcl1-Bid inh,Mcl-1 Bim block,MCL1-BIM inh,Mcl1 Noxa PPI,14-3-3 Bad inh,eIF4E 4G PPI
COc1cc2c(cc1OC)CN(C(=O)/C=C/c1ccccc1[N+](=O)[O-])CC2,.,.,-,.,.,.
CCOc1cc(CN2CCN(c3cccc(C(F)(F)F)c3)CC2)ccc1O,-,-,-,-,-,-
Cc1cc(C(=O)COC(=O)CCc2nc3ccccc3s2)c(C)n1C,-,-,-,59,-,-
O=C(N/N=C/c1ccoc1)c1cccc(OC(F)(F)C(F)F)c1,.,.,-,.,.,.
CCOc1cc(CN2CCCCC2)ccc1OC,-,-,-,-,-,-
COc1ccc(-n2c(SCC(N)=O)nnc2-c2cccnc2)cc1,-,-,-,-,-,-
COc1ccc(NC(=O)CCC(=O)c2cccs2)cc1Cl,.,.,-,.,.,.
Cc1ccc(C(=O)NC(=S)N2CCCC2)cc1,.,.,-,.,.,.
Cc1cccc(-n2c(O)c(C=Nc3cc(O)ccc3C)c3ccccc3c2=O)n1,-,-,-,-,-,-
O=C(N=Nc1c(O)n(Cc2ccccc2)c2ccccc12)c1cc2ccccc2cc1O,56.1,-,-,85.1,-,-
O=C(Nc1ccc(N2CCCC2)c(Cl)c1)c1ccc([N+](=O)[O-])o1,-,-,.,58.9,-,-
Fc1ccc(Br)cc1C1C=C(c2ccc(Br)cc2)Nc2ncnn21 (configuration not stated),-,-,-,-,-,-
O=C(NC(c1ccccc1)c1cc(Cl)c2cccnc2c1O)c1cccnc1 (configuration not stated),-,-,-,-,-,-
Cc1nc(SCC(=O)Nc2c(C)n(C)n(-c3ccccc3)c2=O)c(C#N)c(C)c1C,.,.,-,.,.,.
CS(=O)(=O)Nc1ccc(C(=O)NCCSc2ccc(Cl)cc2)cc1,.,.,-,.,.,.
COc1ccc(N=C2S/C(=C\c3ccc(OC(C)C(=O)O)c(OC)c3)C(=O)N2CCc2c[nH]c3ccccc23)cc1 (configuration not stated),-,-,.,82,-,-
O=c1cc2c(=O)oc3cc(O)c(O)oc3c2c(O)c1O,-,.,.,88.8,88.8,-
COc1ccc(S(=O)(=O)N2CC(=O)Nc3ccccc32)cc1,.,.,-,.,.,.
CNC(=O)NC1CCCc2ccccc21 (configuration not stated),-,-,-,92.1,-,-
O=C(COc1ccc(-c2ccccc2)cc1)N1CCN(S(=O)(=O)Cc2ccccc2)CC1,-,-,-,-,-,-
CC(C)Cn1c(N)c(C(=O)COC(=O)/C=C/c2ccccc2)c(=O)n(C)c1=O,.,.,-,.,.,.
Cc1cccc(N2C(=O)/C(=C/c3ccccn3)SC2=S)c1,-,.,-,-,-,-
COCCNC(=O)c1cc(S(=O)(=O)N2CCOCC2)ccc1SCc1cccc(OC)c1OC,-,-,-,-,-,-
COc1ccc(CN2CCN(S(=O)(=O)c3ccccc3)CC2)cc1Br,64,-,-,-,-,-
CC(C)(C)c1nc(CN2CCOCC2)cc(CN2CCOCC2)c1O,-,-,-,-,79,-
SMILES,Mcl1-Bid inh,Mcl-1 Bim block,MCL1-BIM inh,Mcl1 Noxa PPI,14-3-3 Bad inh,eIF4E 4G PPI
CCCCC[C@H](O)/C=C/[C@H]1[C@H](O)CC(=O)[C@@H]1CCCCCCC(=O)O,.,.,-,.,.,.
CC(C)(C)c1ccc(/C=N/NC(=S)Nc2cccnc2)cc1,-,-,-,-,-,-
Cc1ccc(CN2CCN(Cc3ccccc3C(F)(F)F)CC2)cc1,-,-,-,-,80.5,-
CCOc1ccc(NC(=O)N(CCN2CCOCC2)Cc2ccc3c(c2)CCCN3CC)cc1,-,-,-,78.4,-,-
O=C(N/N=C/c1cccnc1)c1ccc(CN2c3cccc4cccc(c34)S2(=O)=O)cc1,-,-,-,66.3,-,-
C#CCOCCOCCOCCNc1nc(N2CCN(C(=O)[C@H](CCCCN)n3cc(CCCC)nn3)CC2)nc(N2CCN(C(=O)[C@H](Cc3ccc(O)cc3)n3cc(CCO)nn3)CC2)n1,57,-,-,-,-,-
COCCn1c(SCC(=O)Nc2ccccc2OC)nc2ccccc2c1=O,.,.,-,.,.,.
CC(OC(=O)C1CCN(c2ccc(C(F)(F)F)cn2)CC1)C(=O)Nc1cccc([N+](=O)[O-])c1 (configuration not stated),.,.,-,.,.,.
CCC(/C=C1\Sc2ccc(OC)cc2N1CCO)=C\c1sc2ccc(OC)cc2[n+]1CCO,-,42,-,-,-,-
Cc1c(C(=O)Nc2ccc(-c3nnc4n3CCCCC4)cc2)oc2ccc(Br)cc12,-,-,-,-,-,-
O=C(Nc1cccc(Oc2ccc(C(=O)O)c(C(=O)O)c2)c1)c1ccc(-c2ccccc2)cc1,-,.,-,80.0,-,-
Cc1ccc2nc(N3CC(=O)Nc4ccccc43)nc(-c3ccccc3)c2c1,97,-,-,-,-,-
CC(C)c1nnc(NC(=O)CSc2ncn[nH]2)s1,-,-,-,53,-,-
COC(=O)C1=C(C)NC2=C(C(=O)CCC2)C1c1ccc(-c2ccsc2C(=O)OC)o1 (configuration not stated),-,.,-,-,-,-
Cc1cc([N+](=O)[O-])nn1CC(=O)NCc1nc2ccccc2[nH]1,-,-,-,-,-,-
CC1(C(=O)NNC(=O)C2CCCCC2)CC1(Cl)Cl (configuration not stated),99,.,-,-,-,-
Cc1cc(N=Nc2ccc(C)c(N=Nc3cc(C)c(N)cc3N)c2)c(N)cc1N,-,.,-,60.1,-,-
COc1ccc(CN2CCN(C(=O)c3cccs3)CC2)cc1Br,-,-,-,-,78,-
Cc1ccc(SCc2cn3cc(Cl)ccc3n2)cc1,-,.,-,-,-,-
O=c1cc(CCl)nc2sc3ccccc3n12,-,-,-,-,-,40
CN(C)c1ccc(C(CNC(=O)c2ccccc2Br)c2c[nH]c3ccccc23)cc1 (configuration not stated),-,-,-,77.5,-,-
O=C1/C(=C/c2ccccn2)SC(=S)N1c1ccc(O)cc1,-,.,-,77,-,-
O=C1c2ccccc2S(=O)(=O)c2cc(N3CCc4ccccc4C3)ccc21,.,.,-,.,.,.
CCOc1ccc(N(CC(=O)N2CCN(c3ccc(F)cc3)CC2)S(=O)(=O)c2c(C)noc2C)cc1,.,.,-,.,.,.
Cc1cc(C(=O)OCC(=O)NCc2ccccc2Cl)c(C)o1,-,-,-,-,72.5,-
CCc1ccc(NC(=O)NCC2CCN(c3ccc(OC)cc3)C2)cc1 (configuration not stated),-,.,-,73,-,-
Cc1cc(C)cc(N=Cc2[nH]c3ccc(Br)c(Cl)c3c2O)c1,-,-,-,52.1,-,-
